Among the data in PMC8222333, “AsCas12a ultra nuclease facilitates the rapid generation of therapeutic cell medicines” are binding signal values, retold here.

The labels stand for the following.
B1: CCCA (dsDNA)
DNA 1: GCTATCTAGTGCTCAGTACGCACTGCCCAAGGAAACTTCTGGCAGGACCAGGTCATGAGATCGGAAGAGCACACGTCTGAACTCCAGTCA
DNA 2: TGACTGGAGTTCAGACGTGTGCTCTTCCGATCTCATGACCTGGTCCTGCCAGAAGTTTCCTTGGGCAGTGCGTACTGAGCACTAGATAGC
RNA: AAUUUCUACUCUUGUAGAUAGGAAACUUCUGGCAGGACC
B2: GTCA (dsDNA)
DNA 1: GCTATCTAGTGCTCAGTACGCACTGGTCAAGGAAACTTCTGGCAGGACCAGGTCATGAGATCGGAAGAGCACACGTCTGAACTCCAGTCA
DNA 2: TGACTGGAGTTCAGACGTGTGCTCTTCCGATCTCATGACCTGGTCCTGCCAGAAGTTTCCTTGACCAGTGCGTACTGAGCACTAGATAGC
RNA: AAUUUCUACUCUUGUAGAUAGGAAACUUCUGGCAGGACC
B3: GCCA (dsDNA)
DNA 1: GCTATCTAGTGCTCAGTACGCACTGGCCAAGGAAACTTCTGGCAGGACCAGGTCATGAGATCGGAAGAGCACACGTCTGAACTCCAGTCA
DNA 2: TGACTGGAGTTCAGACGTGTGCTCTTCCGATCTCATGACCTGGTCCTGCCAGAAGTTTCCTTGGCCAGTGCGTACTGAGCACTAGATAGC
RNA: AAUUUCUACUCUUGUAGAUAGGAAACUUCUGGCAGGACC
B4: CTCT (dsDNA)
DNA 1: GCTATCTAGTGCTCAGTACGCACTGCTCTAGGAAACTTCTGGCAGGACCAGGTCATGAGATCGGAAGAGCACACGTCTGAACTCCAGTCA
DNA 2: TGACTGGAGTTCAGACGTGTGCTCTTCCGATCTCATGACCTGGTCCTGCCAGAAGTTTCCTAGAGCAGTGCGTACTGAGCACTAGATAGC
RNA: AAUUUCUACUCUUGUAGAUAGGAAACUUCUGGCAGGACC
B5: CTGT (dsDNA)
DNA 1: GCTATCTAGTGCTCAGTACGCACTGCTGTAGGAAACTTCTGGCAGGACCAGGTCATGAGATCGGAAGAGCACACGTCTGAACTCCAGTCA
DNA 2: TGACTGGAGTTCAGACGTGTGCTCTTCCGATCTCATGACCTGGTCCTGCCAGAAGTTTCCTACAGCAGTGCGTACTGAGCACTAGATAGC
RNA: AAUUUCUACUCUUGUAGAUAGGAAACUUCUGGCAGGACC
B6: GTAA (dsDNA)
DNA 1: GCTATCTAGTGCTCAGTACGCACTGGTAAAGGAAACTTCTGGCAGGACCAGGTCATGAGATCGGAAGAGCACACGTCTGAACTCCAGTCA
DNA 2: TGACTGGAGTTCAGACGTGTGCTCTTCCGATCTCATGACCTGGTCCTGCCAGAAGTTTCCTTTACCAGTGCGTACTGAGCACTAGATAGC
RNA: AAUUUCUACUCUUGUAGAUAGGAAACUUCUGGCAGGACC
B7: GCGC (dsDNA)
DNA 1: GCTATCTAGTGCTCAGTACGCACTGGCGCAGGAAACTTCTGGCAGGACCAGGTCATGAGATCGGAAGAGCACACGTCTGAACTCCAGTCA
DNA 2: TGACTGGAGTTCAGACGTGTGCTCTTCCGATCTCATGACCTGGTCCTGCCAGAAGTTTCCTGCGCCAGTGCGTACTGAGCACTAGATAGC
RNA: AAUUUCUACUCUUGUAGAUAGGAAACUUCUGGCAGGACC
B8: GGGG (dsDNA)
DNA 1: GCTATCTAGTGCTCAGTACGCACTGGGGGAGGAAACTTCTGGCAGGACCAGGTCATGAGATCGGAAGAGCACACGTCTGAACTCCAGTCA
DNA 2: TGACTGGAGTTCAGACGTGTGCTCTTCCGATCTCATGACCTGGTCCTGCCAGAAGTTTCCTCCCCCAGTGCGTACTGAGCACTAGATAGC
RNA: AAUUUCUACUCUUGUAGAUAGGAAACUUCUGGCAGGACC
B9: GGCG (dsDNA)
DNA 1: GCTATCTAGTGCTCAGTACGCACTGGGCGAGGAAACTTCTGGCAGGACCAGGTCATGAGATCGGAAGAGCACACGTCTGAACTCCAGTCA
DNA 2: TGACTGGAGTTCAGACGTGTGCTCTTCCGATCTCATGACCTGGTCCTGCCAGAAGTTTCCTCGCCCAGTGCGTACTGAGCACTAGATAGC
RNA: AAUUUCUACUCUUGUAGAUAGGAAACUUCUGGCAGGACC
B10: GTGC (dsDNA)
DNA 1: GCTATCTAGTGCTCAGTACGCACTGGTGCAGGAAACTTCTGGCAGGACCAGGTCATGAGATCGGAAGAGCACACGTCTGAACTCCAGTCA
DNA 2: TGACTGGAGTTCAGACGTGTGCTCTTCCGATCTCATGACCTGGTCCTGCCAGAAGTTTCCTGCACCAGTGCGTACTGAGCACTAGATAGC
RNA: AAUUUCUACUCUUGUAGAUAGGAAACUUCUGGCAGGACC
B11: GTAT (dsDNA)
DNA 1: GCTATCTAGTGCTCAGTACGCACTGGTATAGGAAACTTCTGGCAGGACCAGGTCATGAGATCGGAAGAGCACACGTCTGAACTCCAGTCA
DNA 2: TGACTGGAGTTCAGACGTGTGCTCTTCCGATCTCATGACCTGGTCCTGCCAGAAGTTTCCTATACCAGTGCGTACTGAGCACTAGATAGC
RNA: AAUUUCUACUCUUGUAGAUAGGAAACUUCUGGCAGGACC
B12: CTAG (dsDNA)
DNA 1: GCTATCTAGTGCTCAGTACGCACTGCTAGAGGAAACTTCTGGCAGGACCAGGTCATGAGATCGGAAGAGCACACGTCTGAACTCCAGTCA
DNA 2: TGACTGGAGTTCAGACGTGTGCTCTTCCGATCTCATGACCTGGTCCTGCCAGAAGTTTCCTCTAGCAGTGCGTACTGAGCACTAGATAGC
RNA: AAUUUCUACUCUUGUAGAUAGGAAACUUCUGGCAGGACC
B13: GATC (dsDNA)
DNA 1: GCTATCTAGTGCTCAGTACGCACTGGATCAGGAAACTTCTGGCAGGACCAGGTCATGAGATCGGAAGAGCACACGTCTGAACTCCAGTCA
DNA 2: TGACTGGAGTTCAGACGTGTGCTCTTCCGATCTCATGACCTGGTCCTGCCAGAAGTTTCCTGATCCAGTGCGTACTGAGCACTAGATAGC
RNA: AAUUUCUACUCUUGUAGAUAGGAAACUUCUGGCAGGACC
B14: CTAT (dsDNA)
DNA 1: GCTATCTAGTGCTCAGTACGCACTGCTATAGGAAACTTCTGGCAGGACCAGGTCATGAGATCGGAAGAGCACACGTCTGAACTCCAGTCA
DNA 2: TGACTGGAGTTCAGACGTGTGCTCTTCCGATCTCATGACCTGGTCCTGCCAGAAGTTTCCTATAGCAGTGCGTACTGAGCACTAGATAGC
RNA: AAUUUCUACUCUUGUAGAUAGGAAACUUCUGGCAGGACC
B15: CCCG (dsDNA)
DNA 1: GCTATCTAGTGCTCAGTACGCACTGCCCGAGGAAACTTCTGGCAGGACCAGGTCATGAGATCGGAAGAGCACACGTCTGAACTCCAGTCA
DNA 2: TGACTGGAGTTCAGACGTGTGCTCTTCCGATCTCATGACCTGGTCCTGCCAGAAGTTTCCTCGGGCAGTGCGTACTGAGCACTAGATAGC
RNA: AAUUUCUACUCUUGUAGAUAGGAAACUUCUGGCAGGACC
B16: CGTT (dsDNA)
DNA 1: GCTATCTAGTGCTCAGTACGCACTGCGTTAGGAAACTTCTGGCAGGACCAGGTCATGAGATCGGAAGAGCACACGTCTGAACTCCAGTCA
DNA 2: TGACTGGAGTTCAGACGTGTGCTCTTCCGATCTCATGACCTGGTCCTGCCAGAAGTTTCCTAACGCAGTGCGTACTGAGCACTAGATAGC
RNA: AAUUUCUACUCUUGUAGAUAGGAAACUUCUGGCAGGACC
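Note: relative affinity from the bound to unbound sequence frequency ratio in Spec-seq.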

The target in one assay is dAsCas12a E174R (Acidaminococcus sp., UniProt U2UMQ6 1-1307, E174R;D908A;E993A;D1235A). The assay can be described thus: Spec-seq (native PAGE EMSA with sequencing of bound and unbound); 25 mM Tris-HCl pH 7.4, 150 mM KCl, 5 mM MgCl2, 10% glycerol, 1 mM DTT, 40 ng/uL salmon sperm DNA; 400 nM Cas12a, 480 nM crRNA, 50 nM library, 37 C 1 h; native PAGE at room temperature; high values mean tight binding. To be noted: protein: recombinant.
B1: the binding signal was -8.63 lnKA.

Turning to B2, the binding signal was -8.52 lnKA.

As for B3, the binding signal was -8.91 lnKA.

As to B4, the binding signal was -8.73 lnKA.

For the molecule B5, the binding signal was -8.89 lnKA.

As to B6, the binding signal was -9 lnKA.

For the molecule B7, the binding signal is -8.88 lnKA.

On to B8, for which the binding signal is -8.85 lnKA.

For B9, the binding signal is -8.97 lnKA.

Regarding B10, the binding signal was -8.98 lnKA.

B11: the binding signal is -8.95 lnKA.

As for B12, the binding signal was -8.81 lnKA.

For B13, the binding signal is -8.27 lnKA.

Turning to B14, the binding signal was -8.81 lnKA.

Turning to B15, the binding signal was -8.56 lnKA.

Consider B16, for which the binding signal was -8.95 lnKA.

A further assay has as its target dAsCas12a S542R (Acidaminococcus sp., UniProt U2UMQ6 1-1307, S542R;D908A;E993A;D1235A). The description is as above. The conditions noted are these: protein: recombinant.
On to B1, for which the binding signal is -6.21 lnKA.

For the molecule B2, the binding signal was -6.38 lnKA.

As to B3, the binding signal was -6.67 lnKA.

Take B4: the binding signal was -7.58 lnKA.

For B5, the binding signal was -8.52 lnKA.

B6: the binding signal is -8.01 lnKA.

In the case of B7, the binding signal was -8.38 lnKA.

Take B9: the binding signal was -8.43 lnKA.

Regarding B10, the binding signal is -8.4 lnKA.

Take B11: the binding signal was -8.41 lnKA.

Take B12: the binding signal was -8.57 lnKA.

On to B13, for which the binding signal is -8.34 lnKA.

As for B14, the binding signal is -8.52 lnKA.

On to B15, for which the binding signal is -6.18 lnKA.

In the case of B16, the binding signal was -8.31 lnKA.

The target in a further assay is d-enCas12a (Acidaminococcus sp., UniProt U2UMQ6 1-1307, E174R;S542R;K548R;D908A;E993A;D1235A). Described as above. To be noted: protein: recombinant.
Turning to B1, the binding signal was -3.48 lnKA.

Turning to B2, the binding signal was -2.71 lnKA.

As for B3, the binding signal was -4.72 lnKA.

As for B4, the binding signal is -3.44 lnKA.

Take B5: the binding signal was -5.79 lnKA.

For B6, the binding signal was -5.51 lnKA.

Consider B7, for which the binding signal was -5.81 lnKA.

For the molecule B8, the binding signal was -5.75 lnKA.

As to B9, the binding signal is -5.65 lnKA.

Regarding B10, the binding signal is -5.24 lnKA.

For B11, the binding signal was -5.69 lnKA.

Consider B12, for which the binding signal was -5.78 lnKA.

In the case of B13, the binding signal is -3.86 lnKA.

For the molecule B14, the binding signal was -5.65 lnKA.

As to B15, the binding signal is -4.37 lnKA.

Take B16: the binding signal was -5.2 lnKA.

Another assay deals with d-enCas12a-Ultra (Acidaminococcus sp., UniProt U2UMQ6 1-1307, E174R;S542R;K548R;M537R;F870L;D908A;E993A;D1235A). The assay is described as above. To be noted: protein: recombinant.
Turning to B1, the binding signal is -0.7 lnKA.

Take B2: the binding signal was -0.526 lnKA.

Turning to B3, the binding signal is -1.33 lnKA.

As to B4, the binding signal is -0.714 lnKA.

As for B5, the binding signal was -3.21 lnKA.

Regarding B6, the binding signal was -3.27 lnKA.

For B7, the binding signal is -3.32 lnKA.

For the molecule B8, the binding signal is -3.49 lnKA.

For the molecule B9, the binding signal is -2.64 lnKA.

In the case of B10, the binding signal was -2.1 lnKA.

B11: the binding signal was -3.33 lnKA.

As to B12, the binding signal is -3.2 lnKA.

Turning to B13, the binding signal is -1.57 lnKA.

In the case of B14, the binding signal was -3.31 lnKA.

Turning to B15, the binding signal is -0.97 lnKA.

Turning to B16, the binding signal is -2.1 lnKA.
